# Only some compounds are listed: those with a hit (about 27% of all), similar ones and a draw of the others.
# CYP2C9 inh: inhibitors of human CYP2C9; CYP2C9 Supersomes, luciferin-H conversion, luminescence; inhibition, % at 5 µM; hit rate 20% among 96,000; AID 777;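 active = blocking of liver enzyme CYP2C9 beyond about 50% at 5 µM, limit read from the data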
# CYP2C19 act: activators of human cytochrome P450 2C19; P33261; recombinant CYP2C19, luciferin-H EGE luminescence; hits give high values; 0 = fully inhibited enzyme, 1 = untreated enzyme; activation factor at 5 µM; 96,000 tested, under 10 active; AID 1025;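 active = activation factor of at least 2 at 5 µM in the primary screen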
# Target sequence (P33261 whole entry, looked up): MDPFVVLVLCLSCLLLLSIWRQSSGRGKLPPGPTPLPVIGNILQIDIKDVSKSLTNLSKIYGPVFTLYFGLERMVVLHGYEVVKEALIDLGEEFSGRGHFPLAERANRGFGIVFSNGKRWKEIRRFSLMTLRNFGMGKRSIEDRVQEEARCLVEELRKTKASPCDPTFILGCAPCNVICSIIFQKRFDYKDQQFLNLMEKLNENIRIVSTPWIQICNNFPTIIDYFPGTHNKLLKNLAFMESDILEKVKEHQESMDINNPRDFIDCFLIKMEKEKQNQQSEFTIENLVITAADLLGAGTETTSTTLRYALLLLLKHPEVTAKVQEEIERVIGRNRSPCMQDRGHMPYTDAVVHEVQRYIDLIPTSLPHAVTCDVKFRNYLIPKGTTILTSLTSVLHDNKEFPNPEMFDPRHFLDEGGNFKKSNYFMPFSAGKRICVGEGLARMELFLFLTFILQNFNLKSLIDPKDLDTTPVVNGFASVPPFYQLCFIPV
# CYP2C19 inhib: blocks human cytochrome P450 2C19; inhibition, % at 5 µM; P33261; hit rate 21% among 96,000; CYP2C19 Supersomes, luciferin-H EGE luminescence, 30 min;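 active = CYP2C19 inhibition above a set limit at 5 µM in the primary screen, cut at about 50% in these data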
# CYP2C9 activ: activators of human CYP2C9; P11712; recombinant CYP2C9, luciferin-H conversion, luminescence; hits give high values; factor 1 = untreated enzyme, 0 = blocked; activation factor at 5 µM; hit rate 1.4% among 96,000;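 active = activation factor of 2 or more for CYP2C9 at a 5 µM dose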
# sEH inh: inhibitors of human soluble epoxide hydrolase | hit rate 0.34% among 91,000 | AID 707 | P34913 | recombinant human sEH enzymatic activity assay | inhibition, % at 2 µM; in the data active = inhibition above about 80%
# sEH activator: activators of human soluble epoxide hydrolase. hit rate 0.04% among 91,000. purified human sEH enzymatic activity, activator screen. activation, % at 2 µM. AID 717; in the data active = activation above about 37%
# Numbers stand for hits; i = inactive; nt = not tested or not shown.
SMILES,CYP2C9 inh,CYP2C19 act,CYP2C19 inhib,CYP2C9 activ,sEH inh,sEH activator
CC(=O)C1=C(C)NC(SCC(=O)c2ccc(F)cc2)=C(C#N)C1c1ccco1 (centres undefined),79.7,i,97.8,i,nt,nt
O=C(c1ccco1)N1CCN(C(=O)c2oc(=O)c3ccccc3c2-c2ccccc2)CC1,60,i,i,i,i,i
COc1ccc(-c2nnn(CC(=O)N(CC(=O)NCCC(C)C)Cc3cccs3)n2)cc1OC,i,i,i,i,i,i
c1ccc(-c2nc(NCc3cccnc3)c3ccccc3n2)cc1,65,i,i,i,i,i
COc1ccc(C(=O)NCCc2nnc(SCC(=O)Nc3ccccc3)n2C)cc1,i,i,i,i,i,i
Cc1ccc(CNc2ccc3c(c2)ncn3C)cc1,i,i,62.1,i,i,i
CCC(C)(C)n1nnnc1C(c1cc2ccc(OC)cc2[nH]c1=O)N1CCc2ccccc2C1 (centres undefined),72.9,i,i,i,i,i
CCN1c2ccccc2-c2nc3ccccc3n2C1c1ccco1 (centres undefined),58.6,i,i,i,i,i
CCSc1c(C(=O)NC)ccc2c1C(=O)c1ccccc1C2=O,i,i,i,i,i,i
CC(O)c1ccc2c(c1)OCCOCCN(C)CCOCCO2 (centres undefined),i,i,i,i,i,i
COc1ccc(/C=C/C(=O)NC(C)C)cc1Br,i,i,i,i,i,i
O=C(Cn1[nH]c(=O)c2ccccc2c1=O)OCC(=O)N(Cc1ccccc1)Cc1ccccc1,i,i,i,i,i,i
COc1cc2c(cc1OC)C(c1ccccc1)N(C(=O)CCl)CC2 (centres undefined),i,i,i,i,i,i
CC12CC(NC(=O)N1c1cccc(C(=O)Nc3ncn[nH]3)c1)c1ccccc1O2 (centres undefined),i,i,i,i,i,i
CCn1c(SCC(=O)N2CCN(c3ccc(F)cc3)CC2)nnc1-c1ccncc1,i,i,i,i,i,i
Cc1cc(C)nc(-n2nc(C)c3c(C(F)(F)F)cc(=O)[nH]c32)n1,65,i,i,i,i,i
COc1ccc(Cn2nnnc2C(c2cccs2)N2CCCCCC2)cc1 (centres undefined),92,i,100,i,i,i
NC(=O)N1OCC2COc3ccc4ccccc4c3C21 (centres undefined),i,i,i,2.1,i,i
CCCCCCSC1=C(C#N)C(c2ccc(C)o2)CC(=O)N1 (centres undefined),i,i,i,i,i,i
CCc1c(C(C)S(=O)(=O)c2ccc(C)cc2)[nH]c(=O)n1-c1ccc(OC(F)(F)F)cc1 (centres undefined),i,i,i,i,i,i
Oc1ccc(Br)cc1/C=N/n1cnc2ccccc21,71,i,i,i,i,i
COc1ccccc1C1=Nn2c(nnc2C2CCCCC2)SC1,i,i,i,i,i,i
COc1ccccc1CNC(=O)C1CCN(S(=O)(=O)N2CCCCC2)CC1,i,i,i,2.2,i,i
O=c1c2cc(Br)ccc2[nH]c(=S)n1Cc1cccnc1,i,i,i,i,i,i
N#CC1=C(SCC(N)=O)NC(=O)CC1c1ccccc1Cl (centres undefined),i,i,i,i,i,i
SMILES,CYP2C9 inh,CYP2C19 act,CYP2C19 inhib,CYP2C9 activ,sEH inh,sEH activator
Cc1cc(C)c2c(-n3cccc3)nn(CC#N)c2n1,i,i,i,i,i,i
O=C(Nc1ccc(N2CCN(C(=O)c3ccc(Cl)cc3)CC2)cc1)c1ccc2c(c1)OCCO2,i,i,i,i,i,i
CC(C(=O)N1c2ccccc2Sc2ccccc21)n1nnc(-c2cccs2)n1 (centres undefined),83,i,51,i,i,i
O=C(Nc1ccc(N2CCN(C(=O)c3ccco3)CC2)c(Cl)c1)c1c(F)c(F)c(F)c(F)c1F,72.6,i,68.2,i,i,i
CCOC(=O)c1c(C)n(C)c2ccc(OCCN(C)C)cc12,i,i,i,i,i,i
O=C(CN(C1CCCCC1)S(=O)(=O)c1ccccc1)N1CCCC1,51.2,i,i,i,i,i
NC(=O)c1oc2ccccc2c1NC(=O)c1ccccc1,i,i,i,3.8,i,i
Cc1ccc(-c2cc(C(=O)OCC(=O)Nc3cc(C)on3)c3ccccc3n2)c(C)c1,78.6,i,i,i,i,i
CCOc1cc(/C=N\NC(=O)c2ccc(NC(=O)C(C)(C)C)cc2)ccc1OC(=O)c1ccc(C)cc1,i,i,i,i,i,i
CC(C)(C)C(=O)CSc1nnc(-c2cccs2)n1CC1CCCO1 (centres undefined),i,i,56,i,i,i
CC(O)CNC(=O)c1ccc(-c2nn(C)c(=O)c3ccccc23)cc1 (centres undefined),i,i,i,i,i,i
Cc1sc2ncnc(SCC(=O)c3cccs3)c2c1C,59.9,i,i,i,i,i
COc1cccc(C2(O)CCN(C(=O)c3cccs3)CC2)c1,i,i,i,i,nt,nt
Cn1c(SCC(=O)Nc2ccc3c(c2)OCCO3)nnc1-c1ccccn1,i,i,i,i,i,i
COC(=O)c1cccc(NC(=O)C23CC4CC(C2)CC(n2cncn2)(C4)C3)c1,nt,nt,nt,nt,i,i
Oc1ccc(/C=N/Nc2nccnc2Cl)cc1,100,i,98,i,i,i
O=C(NC1CCCCC1)c1nc2c(nnn2Cc2ccccc2Cl)c(=O)[nH]1,nt,nt,nt,nt,i,i
CCCN(CCC)C(=S)NC(=O)c1ccc(-c2ccccc2)cc1,i,i,i,i,i,i
O=C(C1CC1)N1CCc2cc(Br)cc(S(=O)(=O)NC3CCCCC3)c21,i,i,i,i,nt,nt
Cc1cccc2sc(NC(=O)CCNS(=O)(=O)c3cccs3)nc12,77.8,i,82.0,i,i,i
Cc1sc(=NC(=O)c2ccco2)n(C)c1-c1ccc(F)cc1,i,i,i,i,i,i
COc1ccc(N(CC(=O)Nc2cccc(C(F)(F)F)c2)S(C)(=O)=O)cc1,nt,nt,nt,nt,i,i
O=C(O)C1CCCCC1C(=O)NCCc1c[nH]c2ccccc12 (centres undefined),i,i,75,i,i,i
CCOC(=O)c1cc(CC)sc1NC(=O)c1ccc2c(c1)OCCO2,i,i,i,i,i,i
CC(=NCCc1ccccc1)C1=C(O)COC1=O,i,i,i,i,i,i
SMILES,CYP2C9 inh,CYP2C19 act,CYP2C19 inhib,CYP2C9 activ,sEH inh,sEH activator
CCN(CC)C(=O)Cn1nc(C)c2ccccc2c1=O,i,i,i,i,i,i
O=C(COc1ccc(CO)cc1)Nc1ccc(F)cc1,i,i,52,i,i,i
CCCCN(Cc1ccccc1)C(=O)C1CCN(S(=O)(=O)c2c(C)noc2C)CC1,i,i,i,i,i,i
COc1ccccc1NC(=O)NCc1ccc2c(c1)OCO2,i,i,53.6,i,i,i
N#Cc1nc(-c2cccs2)oc1NCc1ccco1,90,i,76,i,i,i
CC(C)CNC(=O)CSc1ccc(Cl)cc1,i,i,i,i,i,i

# Screening results from PubChem.
